Screening data from PubChem BioAssay.
Rin1 Abl inh: inhibitors of Rin1-Abl protein binding, primary screen, biochemical, TR-FRET; inhibition, % at 7.35 µM; 0.4% of 360,000 active; AID 588664, 2011; in the data active means inhibition above about 5%, passing the limit was not always enough
Neddyl block: inhibitors of cullin neddylation, primary screen, biochemical, TR-FRET, uHTS, NAE and Ubc12. NEDD8-conjugating enzyme Ubc12 (Homo sapiens) + NEDD8-activating enzyme E1 regulatory …. calls only at 25 µM. 0.58% of 360,000 active. AID 651699, 2012; in the data active means inhibition above about 36%
Target sequence (P61081 whole entry, looked up): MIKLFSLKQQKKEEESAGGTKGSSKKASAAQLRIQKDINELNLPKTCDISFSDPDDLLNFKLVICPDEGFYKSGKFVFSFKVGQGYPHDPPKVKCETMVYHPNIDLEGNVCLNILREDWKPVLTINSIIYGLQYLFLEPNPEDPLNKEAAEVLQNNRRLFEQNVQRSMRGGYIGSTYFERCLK
Target sequence (Q13564 whole entry, looked up): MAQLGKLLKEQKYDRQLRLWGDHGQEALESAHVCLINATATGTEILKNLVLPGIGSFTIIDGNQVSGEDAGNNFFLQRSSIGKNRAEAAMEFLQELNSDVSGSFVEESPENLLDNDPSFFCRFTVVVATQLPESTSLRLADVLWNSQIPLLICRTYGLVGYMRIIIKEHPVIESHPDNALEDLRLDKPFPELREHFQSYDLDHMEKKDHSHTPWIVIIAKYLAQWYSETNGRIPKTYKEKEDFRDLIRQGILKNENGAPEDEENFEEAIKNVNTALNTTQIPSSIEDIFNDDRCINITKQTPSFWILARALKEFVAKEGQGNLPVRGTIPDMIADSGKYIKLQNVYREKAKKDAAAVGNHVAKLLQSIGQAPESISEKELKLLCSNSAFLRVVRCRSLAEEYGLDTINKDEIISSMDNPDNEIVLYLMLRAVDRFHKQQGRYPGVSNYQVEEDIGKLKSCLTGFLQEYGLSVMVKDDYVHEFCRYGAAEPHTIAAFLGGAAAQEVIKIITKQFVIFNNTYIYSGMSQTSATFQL
proKLK7 act: proKLK7 zymogen activators, primary screen, biochemical, fluorescence intensity; purified proKLK7, EDANS-DABCYL substrate fluorescence; 100% is mature enzyme control, 0% vehicle; Kallikrein-7 (Homo sapiens), P49862; activation, % at 7 µM; 0.9% of 370,000 active; AID 652039, 2013;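 active means activation above the mean of all tested compounds plus 3 SD, computed per campaign excluding outliers beyond control limits, cut at about 13% in these data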
UHRF1 MBD2 ctr: UHRF1 methylated DNA binding inhibitors, primary screen, counter-screen for MBD2 inhibitor project, biochemical, TR-FRET, human UHRF1, single concentration | inhibition, % at 4.4 µM | 0.75% of 370,000 active | UHRF1 binding to methylated oligo | E3 ubiquitin-protein ligase UHRF1 (Homo sapiens), Q96T88 | AID 687016, 2013;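 further: UHRF1 SRA domain binding a hemimethylated CpG hairpin DNA probe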
MBD2 inh: inhibitors of MBD2 binding to methylated DNA, primary screen, biochemical, TR-FRET, DNA-binding domain, human; Methyl-CpG-binding domain protein 2 (Homo sapiens), Q9UBB5; MBD2 binding to methylated oligonucleotide; AID 686964, 2013; 0.31% of 370,000 active; inhibition, % at 4.4 µM; in the data active means inhibition above about 13%
LEDGF integ inh: blockers of LEDGF/p75-dependent integrase strand transfer – biochemical, TR-FRET, high throughput, primary screen; TR-FRET IN-LEDGF/p75 DNA integration, Eu/Cy5; AID 743269, 2014; HIV-1 integrase (with human LEDGF/p75); 0.64% of 370,000 active; inhibition, % at 3.7 µM;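 active means inhibition above the screen-wide mean plus 3 SD, cut at about 13% in these data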;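 further: signal is the Cy5 over europium emission ratio at 671 and 618 nm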
UHRF1 ctr MBD2: UHRF1 methylated DNA binding inhibitors, counter-screen for MBD2 inhibitor project, biochemical, TR-FRET, human UHRF1 | shares compounds with MBD2 inh | UHRF1 binding to methylated oligonucleotide | inhibition, % at 4.4 µM | 25% of 1,000 active;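 further: UHRF1 SRA domain binding a labeled hemimethylated CpG hairpin DNA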
MBD2 confirm: inhibitors of MBD2 binding to methylated DNA, confirmation, biochemical, TR-FRET, DNA-binding domain, human. shares compounds with MBD2 inh. TR-FRET MBD2-DBD binding to methylated oligonucleotide. inhibition, % at 4.4 µM. 26% of 1,000 active. AID 720531, 2013; in the data active means inhibition above about 14%
Of the large screens only hits and unclear results are named; the others gave an inactive call (follow-up assays come after a bar, where shown). An excerpt weighted towards active compounds, which were near 3.1% of everything screened. Unless noted, no stated cut-off is given here; in the data, active means inhibition above about 21%; inactive means the rest.

Cc1ccc(NC(=O)CN2C(=O)N/C(=C/c3cc(C)n(-c4ccc(C(=O)O)cc4)c3C)C2=O)cc1	none
COc1cccc(CC2(CO)CCN(CC3=CC[C@H]4C[C@@H]3C4(C)C)CC2)c1	none
NC(=O)COC(=O)c1cc(Cl)cc(Cl)c1N	MBD2 inh 32.3 (not shown: Neddyl block) | UHRF1 ctr MBD2 inactive | MBD2 confirm inactive
Cc1ccnc(N/N=C/c2ccco2)n1	none
O=C(NC(=S)NNC(=O)[C@H]1C[C@@H]1c1ccccc1)c1ccc(F)cc1	none
C=CCN1[C@H](C#N)[C@@H](c2ccc(C#Cc3ccccc3OC)cc2)[C@H]1CO	MBD2 inh 13.6 (no result: Rin1 Abl inh, Neddyl block) | UHRF1 ctr MBD2 inactive | MBD2 confirm inactive
O=S1(=O)CC(N2CCN(CCO)CC2)CN1Cc1cn(Cc2ccc(C(F)(F)F)cc2)nn1 (configuration not stated)	MBD2 inh 14.2 (no result: Rin1 Abl inh) | UHRF1 ctr MBD2 inactive | MBD2 confirm inactive
C=CCN1[C@H](CO)[C@H](c2ccc(C#CC3(O)CCCC3)cc2)[C@@H]1C#N	MBD2 inh 13.6 (no result: Rin1 Abl inh, Neddyl block) | UHRF1 ctr MBD2 inactive | MBD2 confirm inactive
COc1ccccc1NC(=O)N1CCC(c2nc3cc(C)c(C)cc3[nH]2)CC1	MBD2 inh 13.4 | UHRF1 ctr MBD2 inactive | MBD2 confirm inactive
O=C(Nc1ccc(-c2nc3ccccc3[nH]2)cc1)c1ccc2c(c1)OCO2	MBD2 inh 13.6 (not shown: Neddyl block) | UHRF1 ctr MBD2 inactive | MBD2 confirm inactive
NC(=O)N/N=C/c1ccc(N2CCOCC2)s1	none
COC(=O)c1ccc(OC)c(CSc2nnc(COc3ccc(Cl)cc3)o2)c1	MBD2 inh 13.6 | UHRF1 ctr MBD2 inactive | MBD2 confirm inactive
COc1ccc(CCn2c(=N)c(C(=O)NCC3CCCO3)cc3c(=O)n4ccccc4nc32)cc1OC (configuration not stated)	none
FC(F)Sc1nc2ccccc2[nH]1	MBD2 inh 40.2 | UHRF1 ctr MBD2 inactive | MBD2 confirm inactive
CC(OC(=O)CCN1C(=O)C2CC=CCC2C1=O)C(=O)Nc1ccc(F)cc1 (configuration not stated)	none
COc1ccc(/C=N\NC(=S)SCN2C(=O)C3CCC(C)(C2=O)C3(C)C)cc1 (configuration not stated)	MBD2 inh 48 | UHRF1 ctr MBD2 inactive | MBD2 confirm inactive
c1ccc2c(c1)C1=NCCN1c1ccccc1-2	MBD2 inh 25.9 (not shown: Neddyl block) | UHRF1 ctr MBD2 inactive | MBD2 confirm 38.7
CC1CCc2c(sc(NC(=O)CN3CCN(C(=O)c4ccco4)CC3)c2C#N)C1 (configuration not stated)	none
C=CCn1c(SCc2cccc(C(F)(F)F)c2)nnc1-c1ccc(OC)cc1	none (no result: Rin1 Abl inh, Neddyl block)
COc1ccc(CC(=O)Nc2cccc(S(=O)(=O)N3CCCCC3)c2)cc1	MBD2 inh 40 | UHRF1 ctr MBD2 inactive | MBD2 confirm inactive
CN1CCN(C(=O)/C(=C/c2ccc([N+](=O)[O-])cc2)NC(=O)c2ccccc2)CC1	none
COc1ccc(N=Cc2ccc[nH]2)cc1	MBD2 inh 22 | UHRF1 ctr MBD2 inactive | MBD2 confirm inactive
CN(Cc1cn(Cc2cccc(Cl)c2)nn1)C1CN(Cc2cn(Cc3cccc(Cl)c3)nn2)S(=O)(=O)C1 (configuration not stated)	MBD2 inh 14.4 (no result: Rin1 Abl inh) | UHRF1 ctr MBD2 inactive | MBD2 confirm inactive
O=C(c1ccccc1)C12COc3ccccc3C1ON=C2c1ccccc1 (configuration not stated)	none (no result: Rin1 Abl inh, Neddyl block)
CCNC(=O)N(C)[C@H]1C[C@H]2c3[nH]c4cccc(-c5cccc(F)c5)c4c3CCN2C(=O)[C@H]1[C@H](C)O	none (no result: Rin1 Abl inh, Neddyl block)
CCNC(=O)Nc1nc2ccccc2s1	none
C[C@@H]1ON(C)[C@H]2C[C@H]3c4cc(-c5ccccc5)ccc4CCN3C[C@@H]12	none (no result: Rin1 Abl inh, Neddyl block)
COc1ccc(OC)c(C(C(=O)NC2CCCCC2)N(C(=O)c2snc(C(N)=O)c2N)c2ccccc2OC)c1 (configuration not stated)	none
CC(C)C(NC(=O)CCNC(=O)c1ccc(C(C)(C)C)cc1)c1nc2ccccc2[nH]1 (configuration not stated)	none
O=C(C1CCCN1S(=O)(=O)c1ccccc1[N+](=O)[O-])N1CCc2ccccc2C1 (configuration not stated)	none (no result: Rin1 Abl inh, Neddyl block)
CCn1nc(C(=O)Nc2nc(-c3ccccn3)cs2)c2ccccc2c1=O	MBD2 inh 27 | UHRF1 ctr MBD2 inactive | MBD2 confirm inactive
COc1cc2c(cc1NC(=O)C(C)OC(=O)c1ccc(S(=O)(=O)Nc3ccccc3Cl)cc1)oc1ccccc12 (configuration not stated)	none
CC(C)(C)OC(=O)N1CCc2onc(-c3ccc(N)cc3)c2C1=O	none
C[C@H](O)[C@@H]1C(=O)N2CCc3c([nH]c4c(-c5ccccc5)cccc34)[C@@H]2C[C@@H]1N(C)C(=O)NC1CCCCC1	none (no result: Rin1 Abl inh, Neddyl block)
COc1ccc(CC(=O)Nc2ccc(OC)c(NC(=O)c3ccco3)c2)cc1	MBD2 inh 15.0 | UHRF1 ctr MBD2 inactive | MBD2 confirm inactive
CCc1cc(/C(Cc2csc(C)n2)=N/O)c(O)cc1O	MBD2 inh 13.8 | UHRF1 ctr MBD2 inactive | MBD2 confirm inactive
O=c1cc(-c2ccccc2)c2cc(Cl)c(O)c(CN3CCOCC3)c2o1	none (not shown: Neddyl block)
CCOC(=O)c1c(C)n(C)c2ccc(OC)c([N+](=O)[O-])c12	UHRF1 MBD2 ctr 28.6, MBD2 inh 13.4 | UHRF1 ctr MBD2 inactive | MBD2 confirm inactive
Cc1cc(NC(=O)c2ccc3[nH]c(C)c(C)c3c2)ccn1	MBD2 inh 14.1 | UHRF1 ctr MBD2 inactive | MBD2 confirm inactive
CCCCN(CCCC)Cc1cc(=O)oc2cc(OC)c(Cl)cc12	none
Cc1ccc(NC(=O)CN(C)CC(=O)Nc2c(C)cccc2C)c(Br)c1	MBD2 inh 38 | UHRF1 ctr MBD2 inactive | MBD2 confirm inactive
